Activity calls are given as the source filed them. Rule for the calls: active = hit-call score of the fitted dose curve at least 0.9, where 1 is the maximum; inactive = score below 0.9.
What was measured:
Conditions in all cases: mRNA level, 48 h; actives raise or lower the signal
[1] = read-out: Cytochrome P450 4A22 (Homo sapiens) (UniProt Q5TCH4); test: LTEA_HepaRG_CYP4A22: Life Technologies and Expression Analysis (LTEA) Assay for Cytochrome P450 4A22 (CYP4A22) using HepaRG (AID 2283495)
How it was run: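 HepaRG, 48 h post-plating -> serum-free induction medium; dosed 48 h, duplicate, 8 conc. (100 uM top, half-log), 0.5% DMSO. Readout: CYP4A22 mRNA by qRT-PCR, ACTB/GAPDH/POLR2A normalization; gain/loss fit relative to DMSO.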

[2] = read-out: Cytochrome P450 7A1 (Homo sapiens) (UniProt P22680); test: LTEA_HepaRG_CYP7A1: Life Technologies and Expression Analysis (LTEA) Assay for Cytochrome P450 7A1 (CYP7A1) using HepaRG (AID 2283496)
How it was run: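 Using 0.5% DMSO as vehicle and baseline, chemicals were tested in duplicate over an 8-point range from 100 uM on HepaRG cells for 48 h; qRT-PCR signals were normalised to ACTB, GAPDH and POLR2A.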

[3] = read-out: Glutathione S-Transferase (GSTA2), GSTA2 (gene 2939); test: LTEA_HepaRG_GSTA2: Life Technologies and Expression Analysis (LTEA) Assay for Glutathione S-Transferase (GSTA2) using HepaRG (AID 2283497)
How it was run: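 qRT-PCR readout of GSTA2 transcript, normalized to three housekeeping genes, fitted bidirectionally against 0.5% DMSO baseline. Differentiated HepaRG cells received compound for 48 h at 8 concentrations (top 100 uM, half-log steps).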

[4] = read-out: Glutamate-cysteine ligase catalytic (GCLC), GCLC (gene 2729); test: LTEA_HepaRG_GCLC: Life Technologies and Expression Analysis (LTEA) Assay for Glutamate-cysteine ligase catalytic (GCLC) using HepaRG (AID 2283498)
How it was run: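 HepaRG, 48 h exposure, 8-pt half-log series from 100 uM, 0.5% DMSO vehicle; TaqMan qRT-PCR for GCLC mRNA, housekeeping-normalized; bidirectional curve fit vs DMSO baseline.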

[5] = read-out: growth arrest and DNA damage 45 (GADD45G), GADD45G (gene 10912); test: LTEA_HepaRG_GADD45G: Life Technologies and Expression Analysis (LTEA) Assay for growth arrest and DNA damage 45 (GADD45G) using HepaRG (AID 2283499)
How it was run: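 HepaRG, 48 h exposure, top 100 uM, half-log 8-point series, 0.5% DMSO vehicle, duplicates. Readout: GADD45G transcript by qRT-PCR (Fluidigm array), housekeeping-normalised (ACTB/GAPDH/POLR2A). Bidirectional curve fit vs DMSO baseline.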

[6] = read-out: Glutamate-cysteine ligase regulatory (GCLM), GCLM (gene 2730); test: LTEA_HepaRG_GCLM: Life Technologies and Expression Analysis (LTEA) Assay for Glutamate-cysteine ligase regulatory (GCLM) using HepaRG (AID 2283500)
How it was run: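 HepaRG, 48 h dosing, 100 uM top, half-log x8, 0.5% DMSO vehicle. Readout: GCLM mRNA by TaqMan qRT-PCR, housekeeping-normalized (ACTB/GAPDH/POLR2A). Curves fit bidirectionally vs DMSO baseline.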

[7] = read-out: Glutathione S-transferase M3 (GSTM3), GSTM3 (gene 2947); test: LTEA_HepaRG_GSTM3: Life Technologies and Expression Analysis (LTEA) Assay for Glutathione S-transferase M3 (GSTM3) using HepaRG (AID 2283501)
How it was run: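 qRT-PCR read-out of GSTM3 transcript, normalized to three housekeeping genes, from human HepaRG cells after 48 h chemical exposure. Eight-point half-log series, top 100 uM, 0.5% DMSO vehicle; gain or loss fitted relative to DMSO baseline.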

[8] = read-out: Heat shock 70 kDa protein 1 (HSPA1A), gene 3303; test: LTEA_HepaRG_HSPA1A: Life Technologies and Expression Analysis (LTEA) Assay for Heat shock 70 kDa protein 1 (HSPA1A) using HepaRG (AID 2283502)
How it was run: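 HepaRG, 48 h exposure, 8-pt half-log CRC from 100 uM in 0.5% DMSO, duplicates. Readout: TaqMan qRT-PCR of HSPA1A mRNA, housekeeping-normalized (ACTB/GAPDH/POLR2A). Bidirectional fit vs 0.5% DMSO baseline.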

[9] = read-out: Hypoxia-inducible factor 1-alpha (Homo sapiens) (UniProt Q16665); test: LTEA_HepaRG_HIF1A: Life Technologies and Expression Analysis (LTEA) Assay for Hypoxia-inducible factor 1 (HIF1A) Trancription factor using HepaRG (AID 2283503)
How it was run: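 Gain- or loss-of-signal HIF1A mRNA changes are fitted against a DMSO baseline. HepaRG cultures receive eight concentrations, highest 100 uM, for 48 h in serum-free induction medium with 0.5% DMSO.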

[10] = read-out: 3-Hydroxy-3-Methylglutaryl-CoA Synthase 2 (HMGCS2), HMGCS2 (gene 3158); test: LTEA_HepaRG_HMGCS2: Life Technologies and Expression Analysis (LTEA) Assay for 3-Hydroxy-3-Methylglutaryl-CoA Synthase 2 (HMGCS2) using HepaRG (AID 2283504)
How it was run: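 qRT-PCR read-out of HMGCS2 transcript, normalised to three housekeeping genes, in HepaRG cells after 48 h chemical exposure. Eight-point curves from 100 uM, half-log dilutions, 0.5% DMSO vehicle; gain or loss fitted relative to DMSO baseline.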

HGF (gene 3082) = test: LTEA_HepaRG_HGF: Life Technologies and Expression Analysis (LTEA) Assay for Hepatocyte Growth Facto (HGF) using HepaRG (AID 2283505)
How it was run: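 HepaRG, 48 h dosing, 8-pt half-log series from 100 uM in 0.5% DMSO, duplicates. Readout: TaqMan qRT-PCR of HGF mRNA, housekeeping-normalized; bidirectional curve fit vs DMSO baseline.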

[11] = read-out: Insulin Like Growth Factor 1 (IGF1), IGF1 (gene 3479); test: LTEA_HepaRG_IGF1: Life Technologies and Expression Analysis (LTEA) Assay for Insulin Like Growth Factor 1 (IGF1) using HepaRG (AID 2283506)
How it was run: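 qRT-PCR readout of IGF1 mRNA, normalized to three housekeeping genes, after 48 h chemical exposure of HepaRG cells. Concentrations: 8-point half-log series, top 100 uM, 0.5% DMSO vehicle. Gain or loss fitted against DMSO baseline.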

[12] = read-out: Intercellular Adhesion Molecule 1 (ICAM1), ICAM1 (gene 3383); test: LTEA_HepaRG_ICAM1: Life Technologies and Expression Analysis (LTEA) Assay for Intercellular Adhesion Molecule 1 (ICAM1) using HepaRG (AID 2283507)
How it was run: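 HepaRG, 48 h exposure, 8-pt half-log series from 100 uM, 0.5% DMSO vehicle, duplicates. Readout: TaqMan qRT-PCR mRNA, housekeeping-normalized (ACTB/GAPDH/POLR2A). Bidirectional curve fit vs DMSO baseline.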

[13] = read-out: Interleukin 6 (IL6), IL6 (gene 3569); test: LTEA_HepaRG_IL6: Life Technologies and Expression Analysis (LTEA) Assay for Interleukin 6 (IL6) using HepaRG (AID 2283509)
How it was run: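 qRT-PCR read-out of IL6 transcript, normalized to three housekeeping genes, after 48 h chemical exposure of HepaRG cells; 8-point half-log series, top 100 uM, 0.5% DMSO vehicle. Bidirectional curve fitting against DMSO baseline.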

[14] = read-out: Interleukin 6 Receptor (IL6R), IL6R (gene 3570); test: LTEA_HepaRG_IL6R: Life Technologies and Expression Analysis (LTEA) Assay for Interleukin 6 Receptor (IL6R) using HepaRG (AID 2283510);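 for AC50: differentiated human HepaRG liver cells in serum-free induction medium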
How it was run: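 HepaRG, 48 h exposure, 8-pt half-log series, top 100 uM, 0.5% DMSO vehicle, duplicates. Read-out: TaqMan qRT-PCR of IL6R transcript, housekeeping-gene normalized. Gain or loss fitted relative to DMSO baseline.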

[15] = read-out: Potassium channel subfamily K member 1 (KCNK1), KCNK1 (gene 3775); test: LTEA_HepaRG_KCNK1: Life Technologies and Expression Analysis (LTEA) Assay for Potassium channel subfamily K member 1 (KCNK1) using HepaRG (AID 2283511)
How it was run: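 HepaRG, 48 h exposure, 8-pt half-log series top 100 uM, 0.5% DMSO vehicle, duplicates. Readout: KCNK1 transcript by qRT-PCR (Fluidigm array), housekeeping-normalized; bidirectional curve fit relative to DMSO baseline.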

[16] = read-out: Keratin 19 (KRT19), KRT19 (gene 3880); test: LTEA_HepaRG_KRT19: Life Technologies and Expression Analysis (LTEA) Assay for Keratin 19 (KRT19) using HepaRG (AID 2283512)
How it was run: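 HepaRG, 48 h chemical exposure, 8-pt half-log CRC from 100 uM, 0.5% DMSO vehicle, duplicates. Readout: TaqMan qRT-PCR of KRT19 mRNA, housekeeping-normalized (ACTB/GAPDH/POLR2A). Bidirectional fit vs DMSO baseline.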

[17] = read-out: JUN Transcription Factor, JUN (gene 3725); test: LTEA_HepaRG_JUN: Life Technologies and Expression Analysis (LTEA) Assay for JUN Transcription Factor using HepaRG (AID 2283513)
How it was run: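 HepaRG, 48 h exposure, 8-pt half-log series top 100 uM, 0.5% DMSO, duplicate. JUN mRNA by qRT-PCR (Fluidigm), housekeeping-normalized (ACTB/GAPDH/POLR2A); bidirectional curve fit vs DMSO baseline.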

[18] = read-out: Lipase C (LIPC), LIPC (gene 3990); test: LTEA_HepaRG_LIPC: Life Technologies and Expression Analysis (LTEA) Assay for Lipase C (LIPC) using HepaRG (AID 2283514)
How it was run: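 HepaRG, 48 h exposure, 8-pt half-log series from 100 uM in 0.5% DMSO, duplicates. Readout: LIPC mRNA by Fluidigm qRT-PCR, housekeeping-normalized (ACTB/GAPDH/POLR2A). Gain or loss fitted bidirectionally against DMSO baseline.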

Measured: AC50

Hypoxia-inducible factor 1-alpha (Homo sapiens), sequence (Q16665 whole entry, looked up): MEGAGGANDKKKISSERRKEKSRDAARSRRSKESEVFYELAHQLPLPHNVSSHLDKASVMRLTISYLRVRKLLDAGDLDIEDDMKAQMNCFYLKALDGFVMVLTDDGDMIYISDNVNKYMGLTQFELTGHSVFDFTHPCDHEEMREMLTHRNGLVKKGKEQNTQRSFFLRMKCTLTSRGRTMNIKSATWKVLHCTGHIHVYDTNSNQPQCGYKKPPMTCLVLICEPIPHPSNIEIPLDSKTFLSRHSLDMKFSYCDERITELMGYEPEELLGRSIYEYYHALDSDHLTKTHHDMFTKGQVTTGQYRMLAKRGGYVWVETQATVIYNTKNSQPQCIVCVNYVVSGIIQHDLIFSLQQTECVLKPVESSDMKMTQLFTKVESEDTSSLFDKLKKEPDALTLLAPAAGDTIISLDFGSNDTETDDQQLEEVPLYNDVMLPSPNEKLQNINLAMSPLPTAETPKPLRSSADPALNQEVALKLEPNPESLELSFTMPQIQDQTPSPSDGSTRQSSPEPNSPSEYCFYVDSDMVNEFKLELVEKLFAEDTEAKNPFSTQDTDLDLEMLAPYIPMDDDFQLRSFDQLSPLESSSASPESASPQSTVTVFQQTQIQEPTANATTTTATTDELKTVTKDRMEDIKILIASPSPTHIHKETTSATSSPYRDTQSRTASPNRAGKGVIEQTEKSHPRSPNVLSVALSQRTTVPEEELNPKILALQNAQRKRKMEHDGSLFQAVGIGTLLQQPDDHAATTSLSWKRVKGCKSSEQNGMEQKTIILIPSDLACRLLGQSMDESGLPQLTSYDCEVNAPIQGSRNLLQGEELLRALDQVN

CC(=O)S[C@@H]1CC2=CC(=O)CC[C@]2(C)[C@H]2CC[C@@]3(C)[C@@H](CC[C@@]34CCC(=O)O4)[C@H]12
inactive: [6] | [7] | [8] | [9] | HGF (gene 3082) | [12] | [13] | [15] | [16] | [17]
active: [1] 50 µM | [2] 62.4 µM | [3] 69.5 µM | [4] 50 µM | [5] 32.7 µM | [10] 65.7 µM | [11] 68.7 µM | [14] 63.3 µM | [18] 50 µM

O=C(c1ccc(O)cc1O)c1ccc(O)cc1O
inactive: [1] | [2] | [3] | [4] | [5] | [6] | [7] | [8] | [9] | [10] | HGF (gene 3082) | [11] | [12] | [13] | [14] | [15] | [16] | [17] | [18]

CCCCOC(=O)[C@@H](C)Oc1ccc(Oc2ccc(C(F)(F)F)cn2)cc1
inactive: [1] | [3] | [4] | [5] | [6] | [7] | [8] | [9] | [10] | HGF (gene 3082) | [11] | [12] | [13] | [14] | [15] | [16] | [17] | [18]
active: [2] 34.2 µM

CC(C)CCCCCCc1ccc(O)cc1
inactive: [1] | [2] | [3] | [4] | [5] | [6] | [7] | [8] | [9] | [10] | HGF (gene 3082) | [11] | [12] | [13] | [14] | [15] | [16] | [17] | [18]

C[C@]12C[C@H](O)[C@H]3[C@@H](CCC4=CC(=O)CC[C@@]43C)[C@@H]1CC[C@@H]2C(=O)CO
inactive: [1] | [2] | [3] | [4] | [5] | [6] | [7] | [8] | [9] | [10] | HGF (gene 3082) | [11] | [12] | [13] | [14] | [15] | [16] | [17] | [18]

COCCO
inactive: [3] | [4] | [5] | [6] | [7] | [8] | [9] | [10] | HGF (gene 3082) | [11] | [12] | [13] | [14] | [15] | [16] | [17] | [18]

S=C([S-])NCCNC(=S)[S-].[Mn+2]
active: [1] 3.6 µM | [2] 4.73 µM | [3] 2.38 µM | [5] 4.33 µM | [6] 8.92 µM | [7] 1.88 µM | [9] 3.12 µM | [10] 5.04 µM | HGF (gene 3082) 7.5 µM | [11] 5 µM | [12] 6.29 µM | [13] 5.31 µM | [14] 3.93 µM | [16] 10 µM | [18] 7.28 µM
inactive: [4] | [8] | [15]

COC(=O)c1ccccc1C(=O)O
inactive: [1] | [2] | [3] | [4] | [5] | [6] | [7] | [8] | [9] | [10] | HGF (gene 3082) | [11] | [12] | [13] | [14] | [15] | [16] | [17] | [18]

— PubChem BioAssay (EPA / NIEHS)
